In PubChem BioAssay (NCATS) one finds outcome and Potency data, which are given here for 15 molecules.

Experiment [1] is described as follows: Cellular Toxicity (caspase-3) HepG2 (AID 654).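 Also: cells exposed to compound for 16 hours before reading.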 A digest of the protocol:
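HepG2 cells (1500/well) in complete medium were treated with compounds for 16 hr at 37 °C. Caspase-3/7 activity was then read as luminescence from peptide-aminoluciferin cleavage. AC50 came from Hill fits, normalized to DMSO and 100 uM tamoxifen.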

The nature of experiment [2]: Cellular Toxicity (caspase-3) Jurkat (AID 655).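 Also: cells exposed to compound for 16 h at 37 °C before reading.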 Also: potency is read from the fitted curve at half-maximal effect. The method, boiled down: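 Jurkat cells (5000/well) in complete medium exposed 16 h at 37 C; caspase-3/7 activity read by Caspase-Glo luminescence after 20 min at room temperature. Normalized to DMSO and 100 uM tamoxifen; AC50 from Hill fits.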
Experiment [3] is described as follows: Cellular Toxicity (caspase-3) HUV-EC-C (AID 656). A digest of the protocol: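 HUV-EC-C cells (1000/well) in complete medium, compound-treated 16 h at 37 °C; caspase-3/7 activity read by Caspase-Glo 3/7 luminescence. Normalized to DMSO (basal) and 100 uM tamoxifen (100%); AC50 from Hill-equation concentration-response fits.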
The nature of experiment [4]: Cellular Toxicity (caspase-3) SHSY5Y (AID 657). The method, boiled down:
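SH-SY5Y human neuroblastoma cells, 1500/well, exposed to compound for 16 hours at 37 °C in complete medium. Caspase-3/7 activity read by Caspase-Glo luminescence after 1 hr at room temperature, normalized to DMSO and 10 uM staurosporine; AC50 from Hill fit.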

Experiment [5] can be described thus: Cellular Toxicity (caspase-3) BJ (AID 658). As to conditions: Potency: caspase-3 activation. The method, boiled down: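 Readout: Caspase-Glo 3/7 luminescence increase in BJ cells after 16 hr treatment at 37 °C. Staurosporine and tamoxifen served as positive controls; AC50 values came from Hill modelling of data normalized to DMSO and 10 uM staurosporine.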
A short description of experiment [6]: Cellular Toxicity (caspase-3) MRC-5 (AID 659). As to conditions: Potency: caspase-3 activation. The method, boiled down:
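Concentration-dependent caspase 3/7 activation is measured in human normal lung fibroblasts (MRC-5) following 16-hour treatment. AC50 values come from standard Hill-equation modeling of luminescence normalized to DMSO and 10 uM staurosporine.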

A short description of experiment [7]: Cellular Toxicity (caspase-3) Mesangial (AID 660).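 Also: cells exposed to compound for 16 h before the caspase read.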 A digest of the protocol:
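Human renal glomerular mesangial cells (1000/well) were treated with compounds for 16 h at 37 °C in complete medium, then caspase 3/7 activity was read by Caspase-Glo luminescence. Data were normalized to DMSO and 100 uM tamoxifen; AC50 from Hill fits.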

Experiment [8] is described as follows: Cellular Toxicity (caspase-3) SK-N-SH (AID 661). As to conditions: SK-N-SH caspase-3 activation, qHTS; caspase-3 activation: at 91.7 µM (top of the series), DMSO as zero, staurosporine as full. A digest of the protocol: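 SK-N-SH human neuroblastoma cells (1500/well) were treated with compounds for 16 hr at 37 °C in complete medium; caspase 3/7 activity was read by Caspase-Glo luminescence. AC50 came from Hill fits of data normalized to DMSO and 10 uM staurosporine.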
(In general: In qHTS, concentration-response curves come from the screen itself.)

Experiment [9] can be described thus: Cellular Toxicity (caspase-3) H-4-II-E (AID 663).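 Also: cells exposed to compound for 16 hr before readout.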 A digest of the protocol:
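Apoptosis induction is scored as increased luminescence from caspase 3/7 substrate cleavage in rat hepatoma H-4-II-E cells exposed to compound for 16 hr. Activity is scaled between DMSO and 100 uM tamoxifen.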

The nature of experiment [10]: Cellular Toxicity (caspase-3) Hek293 (AID 664).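 Also: cells exposed to compound for 16 h at 37 °C before readout.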 A digest of the protocol: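 HEK293 cells were exposed to compounds in complete medium for 16 hr at 37 °C, then caspase-3/7 activity was read by Caspase-Glo 3/7 luminescence after 20 min at room temperature. Data normalized to DMSO and 100 uM tamoxifen; AC50 from Hill fits.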

Inconclusive results are not listed. Activity calls are given as the source filed them. Calls follow the shape of the dose curve; as a rule, active = well fitted curve in the direction sought with a large enough effect; inconclusive = small, poorly fitted or top-dose-only effect, or another doubt; inactive = no such curve, though single readings can be large; an effect the other way counts as inactive or inconclusive.

For the molecule `CCCCCl`, the molecule was classed as inactive in experiment [1], in [3], in experiment [4], in [7], in [9] and in experiment [10]. The Potency entry in [2], in experiment [5], in [6] and in experiment [8] was “inactive” in each case.
Turning to `ClC(Cl)(Cl)Cl`, the molecule was classed as inactive in [1], in experiment [3], in experiment [4], in experiment [7], in [9] and in experiment [10]. The Potency entry in experiment [2], in [5], in experiment [6] and in [8] was “inactive” each time.
As for `ClCC1CO1` (centres undefined), the outcome in experiment [1], in [3], in experiment [4], in experiment [7], in experiment [9] and in experiment [10] was inactive. Further, the Potency result in experiment [2], in experiment [5], in experiment [6] and in experiment [8] was “inactive” throughout.
Take `CCCCCCCCOC(=O)c1ccccc1C(=O)OCCCCCCCC`: the result in experiment [1], in experiment [3], in experiment [4], in experiment [7], in [9] and in experiment [10] was inactive. Moreover, the Potency entry in experiment [2], in [5], in experiment [6] and in experiment [8] was “inactive” in each case.
Consider `NNC(N)=O`, for which the outcome in experiment [1], in experiment [3], in experiment [4], in [7], in experiment [9] and in experiment [10] was inactive. For the same molecule, the Potency result in experiment [2], in [5], in [6] and in experiment [8] was “inactive” throughout.
Turning to `S=C=S`, the molecule was classed as inactive in experiment [1], in experiment [3], in experiment [4], in experiment [7], in [9] and in [10]. Besides, the Potency result in [2], in experiment [5], in experiment [6] and in experiment [8] was “inactive” throughout.
Turning to `C=CCN=C=S`, the outcome in [1], in experiment [3], in [4], in experiment [7], in experiment [9] and in [10] was inactive. The Potency result in experiment [2], in experiment [5], in [6] and in experiment [8] was “inactive” each time.
Consider `O=C/C=C/c1ccccc1`, for which the outcome in [1], in experiment [3], in [4], in experiment [7], in [9] and in experiment [10] was inactive. Further, the Potency result in experiment [2], in experiment [5], in [6] and in experiment [8] was “inactive” throughout.
In the case of `O=C(O)C(Cl)(Cl)Cl`, the molecule was called inactive in [1], in experiment [3], in experiment [4], in experiment [7], in experiment [9] and in experiment [10]. Further, the Potency result in [2], in experiment [5], in experiment [6] and in experiment [8] was “inactive” each time.
Consider `COc1ccc2c(c1OC)C(=O)OC2C1c2cc3c(cc2CCN1C)OCO3` (centres undefined), for which the molecule was classed as inactive in experiment [1], in experiment [3], in [4], in experiment [7], in experiment [9] and in experiment [10]. For the same molecule, the Potency result in experiment [2], in [5], in [6] and in [8] was “inactive” each time.
Turning to `C[C@H]1CCC[C@H](O)CCCCCc2cc(O)cc(O)c2C(=O)O1`, the outcome in experiment [1], in experiment [3], in experiment [4], in experiment [7], in [9] and in [10] was inactive. Further, the Potency result in experiment [2], in experiment [5], in experiment [6] and in experiment [8] was “inactive” each time.
As for `ClC=C(Cl)Cl`, the call in [1], in [3], in [4], in experiment [7], in experiment [9] and in experiment [10] was inactive. The Potency entry in experiment [2], in experiment [5], in experiment [6] and in experiment [8] was “inactive” in each case.
Turning to `COC1=CC(=O)O[C@@H](/C=C/c2ccccc2)C1`, the molecule was classed as inactive in [1], in experiment [3], in [4], in [7], in experiment [9] and in [10]. The Potency result in [2], in [5], in [6] and in experiment [8] was “inactive” each time.
Take `O=C1C2CC=CCC2C(=O)N1SC(Cl)(Cl)Cl` (centres undefined): the result in experiment [1], in [3], in experiment [4], in [7], in experiment [9] and in experiment [10] was inactive. Moreover, the Potency in experiment [2] is 1580 nM (active). The Potency entry in experiment [5] and in [6] was “inactive” throughout.
In the case of `[Cl-].[Cl-].[Hg+2]`, the molecule was classed as inactive in [1], in [3], in experiment [4], in [7], in experiment [9] and in experiment [10]. The Potency result in [2], in [5], in experiment [6] and in [8] was “inactive” throughout.
